Results on ten compounds are retold here after article PMC5540273 (PLoS ONE, 2017).

Test systems include CDK4-cyclinD1; CDK4-cyclinD3; CDK4; CDK5; CDK7; CDK8; CDK9; CDKL1; CDKL2; CDKL3; CDKL5; CHEK1; CHEK2; CIT; CLK1; CLK2; CLK3; CLK4; CSF1R-autoinhibited; CSF1R.
Conditions in all cases: concentration: 1 μM, replicates: in singlicate; n = 1
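Note: KINOMEscan kinase panel screen.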

Take `CNc1cc(-c2ccc3c(N)n[nH]c3c2)nc(N)n1` [GSK2224810]: the “%Inh” value with CDK4-cyclinD1 is 3%; in the experiment with CDK4-cyclinD3 it was 0%; with CDK4 it was 18%; in the experiment with CDK5, 0%; in the experiment on CDK7 it was 2%; in the experiment on CDK8, 26%. Further, the “%Inh” value is given as 0% in the experiment with CDK9; 17% with CDKL1; 0% with CDKL2; 0% with CDKL3; 0% in the experiment with CDKL5; 0% with CHEK1. Besides, the “%Inh” value worked out at 84% in the experiment on CHEK2; 9% in the experiment with CIT; 90.2% in the experiment with CLK1; 80% with CLK2; 18% in the experiment with CLK3; 89% in the experiment with CLK4. In addition, the results for the “%Inh” value with CSF1R-autoinhibited and in the experiment with CSF1R were 5% and 3%, respectively.
In the case of `CS(=O)(=O)CCNCc1nc(-c2ccc3ncnc(Nc4ccc(OCc5ccccc5)c(Cl)c4)c3c2)cs1.Cl` [GW582764], the “%Inh” value in the experiment on CDK4-cyclinD1 is recorded as 45%; in the experiment on CDK4-cyclinD3, 0%; in the experiment on CDK4 it was 38%; with CDK5, 0%; with CDK7 it was 0%; in the experiment on CDK8 it was 47%. In addition, the “%Inh” value amounted to 0% in the experiment on CDK9; 9% with CDKL1; 18% in the experiment on CDKL2; 0% in the experiment with CDKL3; 0% with CDKL5; 100% with CHEK1. Also, the “%Inh” value with CHEK2 turned out to be 30%; with CIT, 38%; in the experiment with CLK1, 22%; in the experiment on CLK2, 0%; in the experiment on CLK3 it was 0%; with CLK4, 6%. The “%Inh” value with CSF1R-autoinhibited came out at 48%; with CSF1R, 3%.
Turning to `COc1ccc(CSc2nnc(-c3ccc4ncsc4c3)o2)cc1C(F)(F)F`, the “%Inh” value with CDK4-cyclinD1 came to 0%; in the experiment with CDK4-cyclinD3 it was 0%; in the experiment on CDK4, 0%; with CDK5 it was 2%; in the experiment with CDK7, 0%; in the experiment with CDK8, 15%. Besides, the “%Inh” value came out at 0% with CDK9; 0% in the experiment with CDKL1; 0% with CDKL2; 0% in the experiment on CDKL3; 8% in the experiment with CDKL5; 1% in the experiment with CHEK1. For the same compound, the “%Inh” value in the experiment on CHEK2 is listed as 17%; with CIT it was 9%; in the experiment on CLK1 it was 90.5%; with CLK2, 39%; in the experiment with CLK3, 0%; in the experiment with CLK4 it was 83%. The figures for the “%Inh” value in the experiment on CSF1R-autoinhibited and in the experiment on CSF1R were 0% and 1%, respectively.
`Cc1ccc(NC(=O)c2ccc(Cl)cc2)cc1-c1ccc(C(=O)Nc2ccncc2)cc1` [GSK1398467]: the “%Inh” value in the experiment with CDK4-cyclinD1, with CDK4-cyclinD3, in the experiment on CDK4, with CDK5, in the experiment with CDK7 and with CDK8 was 0% in each case. Besides, the “%Inh” value is given as 0% with CDK9; 13% in the experiment on CDKL1; 20% in the experiment with CDKL2; 0% in the experiment with CDKL3; 0% in the experiment with CDKL5; 16% with CHEK1. The “%Inh” value in the experiment on CHEK2 came out at 0%; in the experiment with CIT, 69%; in the experiment on CLK1 it was 3%; in the experiment on CLK2 it was 100%; with CLK3 it was 0%; in the experiment with CLK4 it was 15%. For the same compound, the entries for the “%Inh” value in the experiment with CSF1R-autoinhibited and with CSF1R were 0% and 97.1%, respectively.
`COc1cccc(C2=C(Nc3cc(Cl)c(O)c(Cl)c3)C(=O)NC2=O)c1` [SB-390767]: the “%Inh” value in the experiment on CDK4-cyclinD1 is 0%; in the experiment with CDK4-cyclinD3, 0%; in the experiment on CDK4, 0%; in the experiment on CDK5, 5%; in the experiment with CDK7 it was 0%; in the experiment with CDK8, 0%. In addition, the “%Inh” value stood at 0% in the experiment with CDK9; 1% in the experiment on CDKL1; 20% in the experiment with CDKL2; 0% in the experiment on CDKL3; 0% in the experiment on CDKL5; 100% in the experiment on CHEK1. Moreover, the “%Inh” value is on record as 0% in the experiment on CHEK2; 7% with CIT; 46% with CLK1; 0% in the experiment with CLK2; 14% in the experiment on CLK3; 15% in the experiment with CLK4. The “%Inh” value in the experiment with CSF1R-autoinhibited and in the experiment on CSF1R was 0% throughout.
As to `CC(=O)c1c(C)c2cnc(Nc3ccc(N4CCNCC4)cn3)nc2n(C2CCCC2)c1=O`, the “%Inh” value in the experiment with CDK4-cyclinD1 is given as 96.6%; in the experiment on CDK4-cyclinD3, 98.5%; in the experiment with CDK4, 21%; in the experiment with CDK5, 0%; in the experiment on CDK7, 27%; with CDK8, 0%. Further, the “%Inh” value in the experiment with CDK9 was 2%; with CDKL1, 0%; in the experiment on CDKL2, 0%; in the experiment on CDKL3, 6%; in the experiment on CDKL5 it was 0%; in the experiment with CHEK1, 0%. The “%Inh” value in the experiment with CHEK2 came out at 16%; in the experiment with CIT it was 3%; with CLK1, 23%; in the experiment with CLK2, 0%; in the experiment on CLK3, 100%; in the experiment with CLK4, 13%. The “%Inh” value in the experiment on CSF1R-autoinhibited and with CSF1R was 7% throughout.
`COc1ccc2cc(-c3nc(-c4ccccc4C(C)C)[nH]c3-c3ccncc3)ccc2c1` [SB-660566]: the “%Inh” value was 0% in the experiment on CDK4-cyclinD1; 19% in the experiment with CDK4-cyclinD3; 9% in the experiment with CDK4; 0% with CDK5; 0% in the experiment with CDK7; 0% in the experiment on CDK8. Also, the “%Inh” value with CDK9 was found to be 0%; in the experiment with CDKL1 it was 0%; in the experiment with CDKL2, 9%; in the experiment on CDKL3, 0%; in the experiment on CDKL5, 37%; in the experiment on CHEK1, 4%. In addition, the “%Inh” value in the experiment on CHEK2 came out at 0%; in the experiment with CIT it was 28%; in the experiment on CLK1 it was 12%; with CLK2 it was 0%; in the experiment with CLK3, 0%; with CLK4 it was 0%. The results for the “%Inh” value with CSF1R-autoinhibited and with CSF1R were 0% and 8%, respectively.
In the case of `CN1c2ccc(-c3ccc(C(N)=O)cc3)cc2-c2[nH]ncc2S1(=O)=O`, the “%Inh” value in the experiment on CDK4-cyclinD1 was found to be 27%; in the experiment with CDK4-cyclinD3, 0%; with CDK4 it was 0%; with CDK5 it was 0%; with CDK7, 0%; in the experiment on CDK8 it was 28%. Also, the “%Inh” value in the experiment with CDK9 turned out to be 0%; in the experiment on CDKL1 it was 22%; in the experiment with CDKL2 it was 31%; in the experiment with CDKL3, 0%; with CDKL5, 0%; in the experiment on CHEK1 it was 0%. Further, the “%Inh” value with CHEK2 came out at 49%; in the experiment with CIT it was 0%; in the experiment with CLK1 it was 25%; with CLK2, 70%; in the experiment on CLK3, 0%; in the experiment with CLK4, 15%. Besides, the “%Inh” value stood at 17% in the experiment with CSF1R-autoinhibited and 0% in the experiment with CSF1R.
Take `Cc1ccc(NC(=O)Nc2ccc(Cl)cc2)cc1-c1ccc(C(=O)Nc2ccncc2)cc1` [GSK1398472]: the “%Inh” value in the experiment with CDK4-cyclinD1 amounted to 0%; in the experiment with CDK4-cyclinD3, 10%; with CDK4, 2%; in the experiment on CDK5, 0%; in the experiment with CDK7, 0%; in the experiment on CDK8, 8%. Besides, the “%Inh” value is 0% in the experiment with CDK9; 3% with CDKL1; 19% with CDKL2; 1% with CDKL3; 0% in the experiment with CDKL5; 19% in the experiment on CHEK1. The “%Inh” value in the experiment with CHEK2 was 0%; in the experiment on CIT it was 89%; in the experiment on CLK1, 32%; in the experiment with CLK2 it was 0%; with CLK3 it was 14%; in the experiment on CLK4 it was 42%. For the same compound, the “%Inh” value with CSF1R-autoinhibited is reported as 4%; in the experiment on CSF1R, 87%.
Regarding `COC(=O)c1cccc(NC(=O)NC2CCN(c3ccnc(Nc4ccc(F)cc4)n3)C2)c1` (centres unmarked) [GSK1379725], the “%Inh” value in the experiment on CDK4-cyclinD1 is listed as 0%; in the experiment on CDK4-cyclinD3, 0%; with CDK4 it was 6%; in the experiment on CDK5, 0%; in the experiment with CDK7, 0%; in the experiment with CDK8 it was 41%. In addition, the “%Inh” value in the experiment with CDK9 is listed as 0%; in the experiment on CDKL1 it was 0%; with CDKL2 it was 82%; with CDKL3 it was 0%; in the experiment on CDKL5, 7%; in the experiment on CHEK1 it was 0%. The “%Inh” value turned out to be 0% in the experiment with CHEK2; 12% in the experiment on CIT; 10% in the experiment with CLK1; 0% in the experiment with CLK2; 0% in the experiment with CLK3; 10% in the experiment on CLK4. Besides, the “%Inh” value with CSF1R-autoinhibited is on record as 0%; in the experiment with CSF1R, 2%.
